# Results filed as inconclusive are left out. Calls of active or inactive are those of the source. The call rests on the fitted dose curve; in most records, active means well fitted cell-killing curve with a large enough effect; inconclusive means small, poorly fitted or top-dose-only effect; inactive means no such curve, though single readings can be large or run the other way.
# Assay: Quantitative High-Throughput drug screen in 47 multiple myeloma cell lines against the NCATS MIPE library collection: NCIH929_DSMZ cell viability assay (AID 1918978); further: nearly all actives have a fitted effect of over 35% in size
# Settings: NCI-H929 myeloma viability, CellTiter-Glo ATP, 48 h; series mostly up to 45.8 µM
# From the text: PI: Beverly A. Mock Ph.D.
# Laboratory of Cancer Biology and Genetics,
# Center for Cancer Research, National Cancer Institute,
# National Institute of Health, Bethesda, Maryland
# Drug resistance and disease progression are common in multiple myeloma (MM) patients, underscoring the need for new therapeutic combinations. […] We hypothesized that effective combinations would reduce MYC expression and enhance p16 activity. […] These preclinical data identify potentially useful drug combinations for evaluation in drug-resistant MM and reveal potential mechanisms of combined drug sensitivity.
# Described herein is the primary MIPE qHTS used to cherrypick compounds. Validated compounds were then further tested for potential synergistic activiy.
# [1] Peat TJ, Gaikwad SM, Dubois W, Gyabaah-Kessie N, Zhang S, Gorjifard S, Phyo Z, Andres M, Hughitt VK, Simpson RM, Miller MA, Girvin AT, Taylor A, Williams D, D'Antonio N, Zhang Y, Rajagopalan A, Flietner E, Wilson K, Zhang X, Shinn P, Klumpp-Thomas C, McKnight C, Itkin Z, Chen L, Kazandijian D, Zhang J, Michalowski AM, Simmons JK, Keats J, Thomas CJ, Mock BA. Drug combinations identified by high-throughput screening promote cell cycle transition and upregulate Smad pathways in myeloma. Cancer Lett. 2023 Aug 1;568:216284. doi: 10.1016/j.canlet.2023.216284. Epub 2023 Jun 24. PMID: 37356470; PMCID: PMC10408729.
# SEQUENCE No. (e.g., 1, 2, 3, etc.); […] (e.g., Cells, Incubation, Reagent, etc.); VALUE and DESCRIPTION.
# 1; Cells; 5 uL; white, solid bottom 1536-well Greiner assay plate.
# 2; Compounds; 23 nL; Kalypsis pin tool (Wako USA) equipped with a 1536-well pin head to transfer to the assay plates.
# 3; Incubation; 48 hours; 37C incubation.
# 4; Reagent;5uL; CellTiter Glo (Promega).
# 5; Detector; 425V; Luminescence; Viewlux PerkinElmer.
# NOTES (numbers refer to Sequence numbers above)
# 1. The cell-based screening methods employed in this study were like those previously published. Briefly, the corresponding myeloma cell lines were screened in 1,536-well plates with 500 cells, 5-uL per well for inhibition of cell viability (assessed by measuring ATP levels with CellTiterGlo).
# 2. NCATS MIPE 4.0 library of approved and investigational drugs were added using the Kalypsis pin tool. Wells treated with DMSO only for 100% viability and media only for 0% viability were used as controls.
# 3. The assay plates were covered and incubated for 48 hours in a 37C, 5% CO2 incubator with controlled humidity.
# 4. After 48 hours, CellTilter-GloTM luminescent substrate mix (Promega) reagent was added to the assay plate and plates we incubated for 5 min at room temperature.
# 5. Signal was measured as median relative luminescence units on a ViewLux (PerkinElmer) multiplate reader.
# [1] Heske CM, Davis MI, Baumgart JT, Wilson K, Gormally MV, Chen L, Zhang X, Ceribelli M, Duveau DY, Guha R, Ferrer M, Arnaldez FI, Ji J, Tran HL, Zhang Y, Mendoza A, Helman LJ, Thomas CJ. Matrix Screen Identifies Synergistic Combination of PARP Inhibitors and Nicotinamide Phosphoribosyltransferase (NAMPT) Inhibitors in Ewing Sarcoma. Clin Cancer Res. 2017 Dec 1;23(23):7301-7311. doi: 10.1158/1078-0432.CCR-17-1121. Epub 2017 Sep 12. PMID: 28899971; PMCID: PMC6636827.
# Potency means the concentration at half of the fitted maximal effect.
row,Compound,Potency
1,Cc1ccccc1-n1c(Cn2nc(-c3cccc(O)c3)c3c(N)ncnc32)nc2cccc(C)c2c1=O,14.8 µM (active)
2,O=C(NCCCCN1CCOCC1)c1cc2ccccc2o1,inactive
3,Nc1ncnc2c1c(-c1cccc(OCc3ccccc3)c1)cn2C1CC(CN2CCC2)C1 (stereo not given),0.418 µM (active)
4,CC[C@]1(O)C[C@H]2CN(CCC3=c4ccccc4=N[C]3[C@@](C(=O)OC)(c3cc4c(cc3OC)N(C)[C@H]3[C@@](O)(C(N)=O)[C@H](O)[C@]5(CC)C=CCN6CC[C@]43[C@@H]65)C2)C1,0.166 µM (active)
5,COc1cc(N2CCN(C)CC2)ccc1Nc1nc(N)c(C(=O)c2c(Cl)cccc2Cl)s1,inactive
6,COc1cc2c(cc1OC)[C@@H]1Cc3ccc(OC)c(OC)c3CN1CC2,inactive
7,CCOC(=O)N1CCN([N+]([O-])=NOc2cc(ON=[N+]([O-])N3CCN(C(=O)OCC)CC3)c([N+](=O)[O-])cc2[N+](=O)[O-])CC1,2.64 µM (active)
8,COc1ccc2ccc(=O)oc2c1CC=C(C)C,inactive
9,CC(C)c1onc(-c2c(Cl)cccc2Cl)c1COc1ccc(C=Cc2cccc(C(=O)O)c2)c(Cl)c1,inactive
10,C[C@@]1(c2cc(-c3cncnc3)c(F)cc2F)CCSC(N)=N1,2.96 µM (active)
11,CC(C)CNc1ccnc(NCc2csc(-c3ccccc3)n2)n1,20.9 µM (active)
12,CNC(=O)[C@H](CC1=CN=C2C=CCC=C12)NC(=O)[C@@H](CC(=O)NO)CC(C)C,23.5 µM (active)
13,CCNC(=O)Nc1ccc(Oc2ncnc(N)c2C=NOC)cc1Cl,inactive
14,Cc1cccc(Nc2nc(N[C@@H]3CCCC[C@H]3N)ncc2C(N)=O)c1,6.62 µM (active)
15,CCCCC(C=O)NC(=O)C(CC(C)C)NC(=O)OCc1ccccc1 (stereo not given),20.9 µM (active)
16,Cc1nn(Cc2ccccc2Cl)c(C)c1CN(C)CC(O)COc1ccc(Cl)cc1 (stereo not given),23.5 µM (active)
17,COc1ccc2cc1Oc1ccc(cc1)C[C@H]1c3cc(c(OC)cc3CCN1C)Oc1c(OC)c(OC)cc3c1[C@H](C2)N(C)CC3,20.9 µM (active)
18,NC(N)=Nc1nc(CSCCC(N)=NS(N)(=O)=O)cs1,8.33 µM (active)
19,COc1ccc(CCC(=O)Nc2nc3ccc(Cl)cc3s2)cc1OC,18.7 µM (active)
20,COc1ccnc(CS(=O)c2nc3ccc(OC(F)F)cc3[nH]2)c1OC (stereo not given),18.7 µM (active)

row,Compound,Potency
1,CN(C)CCOc1cc(-c2cn[nH]c2)ccc1NC(=O)C1COc2ccccc2O1 (stereo not given),18.7 µM (active)
2,Cc1ccc2c(c1)c1c(n2CCc2ccc(C)nc2)CCN(C)C1,inactive
3,CN1C(=O)C(Cc2c[nH]c3ccccc23)NC1=S (stereo not given),inactive
4,CCCCC(F)(F)[C@@]1(O)CC[C@H]2[C@H](CC(=O)[C@@H]2CCCCCCC(=O)O)O1,inactive
5,O=S(=O)(NCCNCC=Cc1ccc(Br)cc1)c1cccc2cnccc12,14.8 µM (active)
6,CCCCN(CCCC)CC(O)c1cc(Cl)cc2c1-c1ccc(Cl)cc1C2=Cc1ccc(Cl)cc1 (stereo not given),26.4 µM (active)
7,CC(C)(O)CC(=O)NCCn1ccc2ncnc(Nc3ccc(Oc4cccc(C(F)(F)F)c4)c(Cl)c3)c21,26.4 µM (active)
8,NC1(C(=O)N[C@@H](CCO)c2ccc(Cl)cc2)CCN(c2ncnc3[nH]ccc23)CC1,0.0833 µM (active)
9,CC1(C)OC2CC3C4CC(F)C5=CC(=O)C=CC5(C)C4C(O)CC3(C)[C@]2(C(=O)CO)O1 (stereo not given in full),inactive
10,Nc1ncnc2c1ncn2[C@@H]1O[C@H](CO)[C@@H](O)[C@@H]1O,8.33 µM (active)
11,Cc1cc(NC(=O)Nc2ccc(N(C)C)cc2)c2cc(F)cc(F)c2n1,inactive
12,CCOC(=O)[C@H](CCc1ccccc1)N[C@@H](C)C(=O)N1CCCC1C(=O)O (stereo not given in full),inactive
13,CCC(=C(c1ccc(O)cc1)c1ccc(OCCNC)cc1)c1ccccc1,14.8 µM (active)
14,Clc1ccc(COC(Cn2ccnc2)c2ccc(Cl)cc2Cl)c(Cl)c1 (stereo not given),18.7 µM (active)
15,COc1cc2c(cc1OC)CC(=O)N(CCCN(C)C[C@H]1Cc3cc(OC)c(OC)cc31)CC2,0.332 µM (active)
16,Clc1ccc(C2(c3ccc(-c4cn[nH]c4)cc3)CCNCC2)cc1,2.96 µM (active)
17,Cc1cc(CS(=O)(=O)c2ccccc2)cc(OCc2ccc(CN3CCC[C@H]3CO)cc2)c1,inactive
18,Cc1ccc(S(=O)(=O)OCC(=O)Nc2ccc(C(=O)O)c(O)c2)cc1,7.43 µM (active)
19,C[C@]12CCC3=C4CCC(=O)C=C4CC[C@@H]3[C@H]1CC[C@@]2(O)CC#N,inactive
20,COC(=O)Nc1ccc(-c2nc(N3CCOCC3)c3cnn(C4CCN(C(=O)OC)CC4)c3n2)cc1,0.0372 µM (active)

# — PubChem BioAssay (NCATS)
